This passage reports inhibition results from PubChem BioAssay AID449762 (Southern Research Specialized Biocontainment Screening …, 2010).

For orientation: inhibition means the relative decrease from the control value, in per cent.

The campaign covered roughly 330,000 compounds. About 1,900 (0.58%) were called active. Not shown: some 4% with an inconclusive outcome. Not all results are given here. Results with a measured potency or affinity are listed apart. Unmarked numbers belong to inactive results. Rule as the data show it: inconclusive = inhibition above about 70% without an active follow-up result; inactive = below that.

The nature of this experiment: M. tuberculosis growth inhibition, HTS (AID 449762).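 Also: bacterial growth assessed after seven days of incubation.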 To be noted: M. tuberculosis H37Rv growth inhibition, 7H9 media; at 25 µM; active compounds read high.
For the compound `c1ccc(CCNc2ncnc3sccc23)nc1`, the inhibition is -8.28%. `Cc1ccc(N2CC(C(=O)Nc3cccc(C(=O)NC4CC4)c3)CC2=O)cc1` (stereo not given): the inhibition was -1.62%. On to `C/C(=N\Nc1nncc2ccccc12)c1ccc(O)cc1`, for which the inhibition is 13.3%. Take `COc1ccc(CC(=O)Oc2ccccc2C)cc1`: the inhibition was 10.5%. Take `CCN(CC)c1ccc(/C=N/NC(=O)c2ccc3nc[nH]c3c2)cc1`: the inhibition was 5.47%.

`CNC(=O)COc1coc(CN2CCN(c3ccccc3)CC2)cc1=O`: the inhibition was -6.51%. For `CC(NC(=O)/C(=C\c1cccc([N+](=O)[O-])c1)NC(=O)c1ccco1)C(=O)O` (stereo not given) the value was 2.24%; for `CCOC(=O)c1c(NC(=O)c2cc(-c3cccc(O)c3)on2)sc(C(C)=O)c1C`, 2.98%; for `CC1CCCCN1Cc1c(O)ccc2c(=O)c(-c3nc4ccccc4s3)coc12` (stereo not given), 6.43%. For `Cc1oc2c(CN3CCCC(C)C3)c(O)ccc2c(=O)c1-c1ccccc1` (stereo not given), the inhibition was 0.44%. For the compound `Cc1cccc(-n2nnnc2SCC(=O)N(CC(C)C)c2c(N)n(CC(C)C)c(=O)[nH]c2=O)c1`, the inhibition is 1.22%. In the case of `CC(C)Cc1nc2oc3c(NCC(C)O)ncnc3c2c2c1CCCC2` (stereo not given), the inhibition is 2.05%. For `CC(C)Cc1nc2oc3c(Cl)ncnc3c2c2c1CCCC2`, the inhibition is 2.35%.

Regarding `CC(C)c1ccc(CCNC(=O)c2cccc(S(=O)(=O)N3CCN(C)CC3)c2)cc1`, the inhibition is -4.06%.

Turning to `O=C1CCN(CCc2ccccc2)CCN1[C@H](CSc1ccccc1)Cc1ccccc1`, the inhibition was 13.6%. For `CCCN1CCC(=O)N([C@H](CSc2ccc(OC)cc2)Cc2ccccc2)CC1` the value was 0.11%; for `Cc1cc(C(=O)CSc2nc(N)cc(N)n2)c(C)n1CC1CCCO1` (stereo not given), -3.69%. As for `CCn1c(=O)c2cc(C(=O)NC(C)C)sc2c2ccccc21`, the inhibition is -0.74%. For the compound `Cc1c(OCc2nn[nH]n2)ccc2c3c(c(=O)oc12)CCCC3`, the inhibition is -3.72%. Turning to `COc1ccccc1OCC(=O)Nc1ccc(S(=O)(=O)N(C)c2ccccc2)cc1`, the inhibition is -13.2%. As for `COc1ccccc1-c1cc(C(F)(F)F)nc(S(C)(=O)=O)n1`, the inhibition was 2.66%. As to `COc1nc(-c2ccccc2)cc(C(F)(F)F)n1`, the inhibition was -3%. Take `O=C(NC(=S)Nc1ccc(CN2CCOCC2)cc1)c1cc2ccccc2o1`: the inhibition was 68.5%.

Turning to `COc1ccc(-n2c(-c3ccc(Br)cc3)n[nH]c2=S)cc1`, the inhibition is 7.43%. Consider `C=CCN(c1nc(C)cc(OC)n1)S(=O)(=O)c1ccccc1`, for which the inhibition is -6.07%.

For the compound `CC(OC(=O)/C=C/c1ccc2ccccc2n1)C(=O)N(C)c1ccccc1` (stereo not given), the inhibition is -4.67%. For `CC(OC(=O)/C=C/c1ccc2ccccc2n1)C(=O)Nc1ccc(S(N)(=O)=O)cc1` (stereo not given), the inhibition was 11.9%. With `NC(=O)c1ccccc1OCC(=O)Nc1cccnc1Cl`, the inhibition was 2.44%. In the case of `CCCc1ccc(Oc2cc(N3CCOCC3)nc(-c3ccccc3)n2)cc1`, the inhibition is 17.9%.

In the case of `CN(/N=C/c1cc(Br)cc(Br)c1O)c1ccccc1`, the inhibition was 3.99%. As for `O=C(O)c1cccc(N/N=C/c2cc(Br)cc(Br)c2O)c1`, the figure is -15.9%; as for `Cc1ccc(C(=O)Nc2ccccc2C(=O)N2CCCCC2C)cc1` (stereo not given), -0.75%.

For `COCC(=O)Nc1ccc(N2CCOCC2)c(S(=O)(=O)Nc2ccccc2OC)c1`, the inhibition was 1.36%.

Take `CCCCn1c2c(c(=N)c3c1CCC3)CCC2`: the inhibition is -1.93%. On to `CCCCCCn1c2c(c(=N)c3c1CCC3)CCC2`, for which the inhibition was -4.99%. In the case of `Cc1ccc(OCC(=O)OCc2c(C)noc2C)cc1C`, the inhibition was 3.24%. For `Cc1noc(C)c1COC(=O)COc1ccc(C#N)cc1` the value was 6.51%. In the case of `O=C(COC(=O)/C=C/c1ccc(F)cc1)NCC1CCCO1` (stereo not given), the inhibition is 6.52%. With `COc1ccc(/C=C/C(=O)OCC(=O)NCC2CCCO2)cc1` (stereo not given), the inhibition was 2.24%. Consider `Cc1noc(C)c1CSc1nnc(-c2ccccc2)n1N`, for which the inhibition was 6.07%. As for `CCc1cc(C(=O)Nc2ccccc2)cs1`, the figure is -4.05%. As for `CCOC(=O)Nc1ccc(C)cc1Br`, the figure is -1.99%. On to `COc1ccc(NC(=O)c2nc[nH]c2C(=O)N(C)Cc2ccccc2)cc1`, for which the inhibition was 9.08%. In the case of `NC1=NC(=O)/C(=C/C=C/c2cccs2)S1`, the inhibition is 18.7%.

With `COc1ccc(C(=O)Nc2c(N)nc(SCC(=O)NCC3CCCO3)[nH]c2=O)cc1` (stereo not given), the inhibition was 11.2%. Take `CCN(CC)C(=O)c1sc2nc(Cc3ccccc3)[nH]c(=O)c2c1C`: the inhibition was 4.02%. Consider `CCN(CC)C(=O)c1sc2nc(-c3ccncc3)[nH]c(=O)c2c1C`, for which the inhibition was -4.66%.

Turning to `COc1ccc(-n2c(O)c(/C=C3\C=Nc4ccc(Br)cc43)c(=O)[nH]c2=O)c(OC)c1`, the inhibition is -3.48%. As for `CCn1c(CSc2nnc(-c3ccc4c(c3)OCO4)o2)nc2cc(S(=O)(=O)N(C)C)ccc21`, the inhibition was -2.02%.

As for `O=C(c1cc(-c2cccc(Cl)c2)nc2ccccc12)N1CCCC1`, the inhibition is 4.01%. For `COc1ccc(OC)c(C2CC(c3c(-c4ccccc4)c4cc(Cl)ccc4[nH]c3=O)=NN2S(C)(=O)=O)c1` (stereo not given), the inhibition was 44.4%.

`COc1ccc(C2CC(c3c(-c4ccccc4)c4cc(Cl)ccc4[nH]c3=O)=NN2S(C)(=O)=O)cc1OC` (stereo not given): the inhibition was 7.95%.

In the case of `O=C(NCc1cccnc1)c1noc2c1CCCC2`, the inhibition is -1.71%. With `CCOC(=O)c1nsnc1NCCCl`, the inhibition is 4.35%. Regarding `C/C(=N\Nc1ccc(S(=O)(=O)N2CCCCC2)cn1)c1ccc(O)cc1`, the inhibition was -0.43%. As to `COc1cccc(/C(C)=N/Nc2ccc(S(=O)(=O)N3CCCCC3)cn2)c1`, the inhibition is -2.89%. `CC(=O)Nc1ccc(S(=O)(=O)Nc2ccccc2N2CCOCC2)cc1`: the inhibition was 5.3%. As for `CCCN(CCC)CCCNC(=O)c1cn(CC)c2ccc(S(=O)(=O)N3CCOCC3)cc2c1=O`, the figure is 3.73%. Consider `CCCCN(C)CCCNC(=O)c1cn(CC)c2ccc(S(=O)(=O)N3CCOCC3)cc2c1=O`, for which the inhibition is 3.29%. Turning to `Cc1ccc(S(=O)(=O)n2nc(OC(=O)c3ccccc3F)cc2N)cc1`, the inhibition is 1.24%. Regarding `O=c1[nH]nnc2sc3c(c12)CCCC3`, the inhibition is 1.62%.

For the compound `COc1cc(NS(=O)(=O)c2ccc(NC(=S)NC(=O)c3sc4ccccc4c3Cl)cc2)nc(OC)n1`, the inhibition was -0.21%. For `COc1ccc(C(=O)C2CCN(CC(=O)Nc3ccc(C)cc3)CC2)cc1` the value was 8.88%. For `Cc1ccc(-c2csc(NC(=O)CN3CCC(C(N)=O)CC3)n2)cc1`, the inhibition is 2.15%. Regarding `O=c1c(O)c(-c2ccc3c(c2)OCO3)oc2ccccc12`, the inhibition was 35.4%. Regarding `Cc1ccc(-c2oc3ccccc3c(=O)c2O)cc1`, the inhibition was 27.6%.

`CCOC(=O)CNC(=O)CNC(=O)c1ccc(OCC(C)C)cc1`: the inhibition was 22.7%. `CCOC(=O)c1sc2c(c1C)C(c1cccs1)C1=C(CCCC1=O)N2` (stereo not given): the inhibition was 11.9%.

As for `Cn1c(=O)c2c(nc(NCc3ccc4c(c3)OCO4)n2C)n(C)c1=O`, the inhibition is -2.77%.

With `COc1ccccc1CCNC(=O)C(=O)Nc1cc2c3c(c1)CC(=O)N3CCC2`, the inhibition was 57.3%. For the compound `O=C(CSc1nnc(CNC(=O)c2ccccc2)o1)c1ccc(Cl)cc1`, the inhibition is 1.96%. Regarding `O=C(O)CCSc1ccccn1`, the inhibition is -6.45%. `O=C(O)CSc1ccccn1`: the inhibition is 2.15%. On to `COC(=O)CC1C(=O)NCCN1C(=O)c1ccc([N+](=O)[O-])cc1` (stereo not given), for which the inhibition is -0.41%.

With `O=S(=O)(Nc1ccc(Cl)cn1)c1ccc(F)cc1`, the inhibition was -1.48%.

For `COc1cc2c(cc1NC(=O)COC(=O)[C@@H](NS(=O)(=O)c1ccccc1)C(C)C)oc1ccccc12`, the inhibition was 6.17%.

With `Clc1ccc(N2CCNCC2)nn1`, the inhibition is -10.1%.

As to `COc1cc(NC(=O)c2c(-c3ccccc3Cl)noc2C)c2ncccc2c1`, the inhibition was -6.92%.

With `Cc1onc(-c2ccccc2Cl)c1C(=O)Nc1cccc2cccnc12`, the inhibition was 14.3%. Turning to `Cn1cc(S(=O)(=O)N2CCC3(CC2)OCCO3)c(=O)n(C)c1=O`, the inhibition was -0.14%. As for `CC1=C(C(=O)OCc2ccccc2)C(c2cccc(F)c2)NC(=O)N1` (stereo not given), the figure is -8.13%; as for `Cc1cccc(-n2ncc3c2CCCC3NC(=O)C2=CC(=O)CC(C)(C)O2)c1C` (stereo not given), -0.85%; as for `Cc1ccc(N(CC(=O)Nc2cc(C)cc(C)c2)S(=O)(=O)c2c(C)noc2C)cc1`, 6.89%. `O=C(OCC(=O)C12CC3CC(CC(C3)C1)C2)c1ccccc1O`: the inhibition was 6.66%. For `Cc1cc(C)cc(NC(=O)c2cccn2-c2ncc(C(F)(F)F)cc2Cl)c1` the value was 6.22%; for `CN(C)C(=O)c1cccn1-c1ncc(C(F)(F)F)cc1Cl`, -4.51%. Consider `NC(=O)CCNC(=O)c1ccc(Cl)cc1`, for which the inhibition is -5.92%. As to `Cc1ccc(NC(=O)CN2C(=O)C3CC=CCC3C2=O)cc1S(=O)(=O)N1CCOCC1` (stereo not given), the inhibition was -2.53%. In the case of `CC(/C=C/c1ccccc1)=N\NC(=S)NC(C)C`, the inhibition is 28.1%.

As for `COC(=O)N/N=C(C)/C=C/c1ccccc1`, the inhibition is -8.99%. As for `Cc1ncc(CSc2nnnn2-c2ccccc2)c(N)n1`, the inhibition was 1.43%. For the compound `O=C(O)Cn1c(SCc2ccccc2)nc2ccccc21`, the inhibition was 2%. For `O=C(O)CCn1c(SCc2ccccc2)nc2ccccc21` the value was 2.64%; for `COC(=O)C1=C(c2ccc(OC)c(OC)c2)C[C@@H]2CC[C@H]1N2C(=O)NC1Cc2ccccc2C1`, -10%; for `Cc1ccc(C(=O)Nc2ccccc2NC(=O)c2ccc(C)o2)o1`, 7.31%.
